PubChem BioAssay AID2284365 (EPA ToxCast)
The source made the active and inactive calls. Rule for the calls: active = hit-call score of the fitted dose curve at least 0.9, where 1 is the maximum; inactive = score below 0.9.

Test: CCTE_Mundy_HCI_iCellGABA_NOG_NeuronCount: CCTE's Neurite Outgrowth Assay in iCellGABA cells for Neuron Count, Mundy Lab
Protocol: CCTE_Mundy_HCI_iCellGABA_NOG is a multiplexed, cell-based-readout assay that uses iCell GABANeurons from FUJIFILM Cellular Dynamics, Inc. (FCDI), human GABAergic enriched neurons derived from induced pluripotent stem (iPS) cells, with measurements taken at 50.33 hours after chemical dosing in a microplate: 96-well plate.CCTE_Mundy_HCI_iCellGABA_NOG_NeuronCount is one of four components of the CCTE_Mundy_HCI_iCellGABA_NOG assay. It measures cell viability related to number of neurons using High Content Imaging of fluorescently labelled markers.Data from the assay component CCTE_Mundy_HCI_iCellGABA_NOG_NeuronCount was analyzed at the endpoint CCTE_Mundy_HCI_iCellGABA_NOG_NeuronCount in the positive analysis fitting direction relative to DMSO as the negative control and baseline of activity. Using a type of viability reporter, loss-of-signal activity can be used to understand developmental effects.
Exposure starts 2 hours post-plating by adding 10 ul of the working solution to 90 ul of media in the wells for a 1/10 dilution. Forty-eight hours after chemical treatment cells are fixed by direct addition of 100 ul of warm (37C) Dulbecco's phosphate buffered saline (DPBS) fixative solution containing 8% paraformaldehyde, 8% sucrose, and 0.1% of 3 mg/ml Hoechst 33342 into each well. Primary antibodies are prepared by dilution in Immunocytochemical Staining Buffer (ISB), 10X Dulbecco's PBS, 0.1% Saponin, 5% Bovine Serum Albumin, 0.5% NaN3 (Sodium Azide) and betaIII-tubulin (rabbit anti-betaIII-tubulin, 1:800) followed by Alexa Fluor-488 secondary (1:500) to label neuronal cell bodies and neurites. A Cellomics ArrayScan VTi HCS Reader is used for automated image acquisition and analysis of neurite outgrowth.
In the case of CCOP(=O)(SC(C)CC)N1CCSC1=O (stereo unspecified), the outcome is reported as “inactive”. For CCOP(=S)(OCC)OC(Cl)C(Cl)(Cl)Cl (stereo unspecified), the AC50 was 9.92 µM (active). In the case of CCCSP(=O)(OCC)Oc1ccc(Br)cc1Cl (stereo unspecified), the outcome is reported as “inactive”. With COP(=O)(OC)OC(Br)C(Cl)(Cl)Br (stereo unspecified) the AC50 was 9.92 µM (active). With CCOP(=S)(OCC)SCSCC the AC50 was 0.316 µM (active). With CCOP(=S)(OCC)SCSC(C)(C)C the AC50 was 9.92 µM (active). For CCOP(=O)(OCC)Oc1nc(Cl)c(Cl)cc1Cl, the outcome was “inactive”. With CCOC(=O)CC(SP(=S)(OC)OC)C(=O)OCC (stereo unspecified) the AC50 was 50 µM (active). In the case of COP(=O)(OC)C(O)C(Cl)(Cl)Cl (stereo unspecified), the AC50 is reported as 0.205 µM (active). For COP(=O)(OC)OC=C(Cl)Cl, the outcome was “inactive”. In the case of CCOP(=S)(Oc1cnc(C(C)(C)C)nc1)OC(C)C (stereo unspecified), the outcome is reported as “inactive”. With COP(=O)(OC)O/C(=C\Cl)c1cc(Cl)c(Cl)cc1Cl the outcome was “inactive”. For CCCSP(=O)(OCC)SCCC, the outcome was “inactive”. With COP(=O)(NC(C)=O)SC (stereo unspecified) the outcome was “inactive”. For COP(=O)(OC)O/C(C)=C/C(=O)N(C)C, the outcome was “inactive”. For CCN(CC)c1nc(C)cc(OP(=S)(OC)OC)n1, the AC50 was 19.1 µM (active). For CCCCSP(=O)(SCCCC)SCCCC, the AC50 was 9.92 µM (active). For COP(N)(=O)SC (stereo unspecified), the outcome was “inactive”. In the case of CCOP(=S)(OCC)Oc1nc(Cl)c(Cl)cc1Cl, the AC50 is reported as 9.92 µM (active). With CCOC(=O)CC(SP(=O)(OC)OC)C(=O)OCC (stereo unspecified) the outcome was “inactive”. For CNC(=O)CSP(=S)(OC)OC, the outcome was “inactive”. For CCOP(=S)(OCC)Oc1ccc2c(C)c(Cl)c(=O)oc2c1, the AC50 was 23.4 µM (active). For CNC(=O)CSP(=O)(OC)OC, the AC50 was 18.9 µM (active). In the case of CCOP(=S)(OCC)Oc1cc(C)nc(C(C)C)n1, the outcome is reported as “inactive”. With COP(=S)(OC)SCN1C(=O)c2ccccc2C1=O the AC50 was 9.92 µM (active). In the case of CCOP(=O)(OCC)Oc1cc(C)nc(C(C)C)n1, the outcome is reported as “inactive”.
